ChEMBL document CHEMBL3988442, “University of Dundee, Small-Polar-MMV Screening Library” (2021)
For some of these results: Results with a measured potency or affinity are listed apart.

What was measured:
Design in all cases: scale not given: direction of the effect not stated beside the values
[1] = target: Protein translocase subunit SecA (Escherichia coli (strain K12)) (UniProt P10408); test: Assay to Identify E. coli SecA ATPase Inhibitors; format: functional; conditions: 30 µM
[2] = target: T1, Ubiquitin-activating enzyme e1, putative (Leishmania donovani (strain BPK282A1)) (UniProt E9BSI1); test: Leishmania donovani Ubiquitin Activating Enzyme (LdE1); format: functional; conditions: 30 µM
T1 sequence (whole entry): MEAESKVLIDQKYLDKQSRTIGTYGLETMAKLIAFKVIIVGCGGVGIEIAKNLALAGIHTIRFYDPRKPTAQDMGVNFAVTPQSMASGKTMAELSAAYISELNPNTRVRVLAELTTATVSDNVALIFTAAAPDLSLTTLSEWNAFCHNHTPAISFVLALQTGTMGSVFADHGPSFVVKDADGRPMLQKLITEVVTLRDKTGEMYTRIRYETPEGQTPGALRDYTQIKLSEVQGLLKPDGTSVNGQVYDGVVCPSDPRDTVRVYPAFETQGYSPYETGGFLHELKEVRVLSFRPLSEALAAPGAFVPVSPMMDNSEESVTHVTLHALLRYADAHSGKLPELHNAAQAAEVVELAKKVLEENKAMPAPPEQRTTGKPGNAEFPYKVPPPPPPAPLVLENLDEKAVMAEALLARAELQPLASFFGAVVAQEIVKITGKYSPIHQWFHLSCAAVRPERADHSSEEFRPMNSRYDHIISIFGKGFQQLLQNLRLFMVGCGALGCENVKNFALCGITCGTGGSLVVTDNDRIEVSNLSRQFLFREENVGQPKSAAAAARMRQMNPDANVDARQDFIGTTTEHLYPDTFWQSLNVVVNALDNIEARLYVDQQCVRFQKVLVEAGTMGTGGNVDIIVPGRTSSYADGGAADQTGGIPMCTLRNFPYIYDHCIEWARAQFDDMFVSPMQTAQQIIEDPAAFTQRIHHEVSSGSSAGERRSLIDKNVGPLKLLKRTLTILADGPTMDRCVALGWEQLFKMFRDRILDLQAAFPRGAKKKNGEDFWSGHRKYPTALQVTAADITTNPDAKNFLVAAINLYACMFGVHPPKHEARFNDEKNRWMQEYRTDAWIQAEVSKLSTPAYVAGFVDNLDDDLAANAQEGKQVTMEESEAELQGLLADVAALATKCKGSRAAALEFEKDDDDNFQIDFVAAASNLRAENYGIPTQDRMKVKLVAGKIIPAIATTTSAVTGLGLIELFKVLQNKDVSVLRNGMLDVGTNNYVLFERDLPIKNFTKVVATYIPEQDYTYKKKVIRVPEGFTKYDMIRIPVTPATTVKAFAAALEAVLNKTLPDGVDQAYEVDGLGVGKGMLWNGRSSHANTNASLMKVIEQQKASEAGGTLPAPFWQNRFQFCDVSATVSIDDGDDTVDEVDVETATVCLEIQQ

[3] = target: AMP-activated protein kinase, AMPK (Homo sapiens) (UniProt P54646+O43741+P54619+Q9UGJ0+Q9Y478+Q13131+Q9UGI9); test: AMP-dependent Kinase enzyme assay. An in vitro enzyme assay that detects ADP turnover that is directly proportional to AMPK activity. This uses naive AMPK that is activated during the assay with MK-8722; format: functional; conditions: 30 µM
[4] = target: Sialic acid-binding Ig-like lectin 9 (Homo sapiens) (UniProt Q9Y336); test: Hs-Siglec9 ALPHAscreen SOP 20170721; conditions: 10 µM
[5] = test system: Trypanosoma cruzi; test: Trypanosoma cruzi phosphomannomutase and mannose-1-phosphate guanylyltransferase assay; format: functional; conditions: 10 µM
[6] = target: T2, Arginase-2, mitochondrial (Homo sapiens) (UniProt P78540); test: in vitro enzyme assay to detect the production of urea directly proportional to the activity of Arginase II; format: functional; conditions: 33.3 µM; further: in the data most compounds retested in dose-response had high values
T2 sequence (whole entry): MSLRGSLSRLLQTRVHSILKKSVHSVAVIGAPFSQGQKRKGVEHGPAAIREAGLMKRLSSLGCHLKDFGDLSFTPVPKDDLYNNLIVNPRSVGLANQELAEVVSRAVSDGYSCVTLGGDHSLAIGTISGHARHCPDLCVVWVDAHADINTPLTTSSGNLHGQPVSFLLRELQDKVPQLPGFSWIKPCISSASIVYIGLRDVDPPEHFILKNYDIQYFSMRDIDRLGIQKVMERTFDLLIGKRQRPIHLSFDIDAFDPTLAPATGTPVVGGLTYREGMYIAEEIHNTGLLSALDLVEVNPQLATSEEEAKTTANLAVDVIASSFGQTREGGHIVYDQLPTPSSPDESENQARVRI

[7] = target: T3, Proteasome subunit beta (Trypanosoma cruzi) (UniProt O96673); test: Trypanosoma cruzi proteasome chymotrypsin-like activity (TcProtChymo) assay.; further: in the data most compounds retested in dose-response had high values; format: functional; conditions: 9.37 µM
T3 sequence (whole entry): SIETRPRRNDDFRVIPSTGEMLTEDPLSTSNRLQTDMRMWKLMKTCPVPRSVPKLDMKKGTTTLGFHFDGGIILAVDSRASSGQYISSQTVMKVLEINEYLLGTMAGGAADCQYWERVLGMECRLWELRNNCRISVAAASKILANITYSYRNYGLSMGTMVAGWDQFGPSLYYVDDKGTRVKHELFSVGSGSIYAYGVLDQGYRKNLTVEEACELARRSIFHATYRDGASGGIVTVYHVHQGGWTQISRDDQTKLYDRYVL

[8] = species: Homo sapiens; test: To identify inhibition of the IFN signalling (Jak-Stat) pathway via expression of an eGFP reporter gene under the control of an IFN-stimulated response element (ISRE) containing MxA promoter.; format: functional; conditions: 30 µM
[9] = target: T4, Tyrosyl-tRNA synthetase, putative (Trypanosoma cruzi (strain CL Brener)) (UniProt Q4DSP6); test: Trypanosoma cruzi tyrosyl tRNA synthetase (TcYRS) _High Tyrosine SOP; format: functional; conditions: 30 µM; further: in the data most compounds retested in dose-response had high values
T4 sequence (whole entry): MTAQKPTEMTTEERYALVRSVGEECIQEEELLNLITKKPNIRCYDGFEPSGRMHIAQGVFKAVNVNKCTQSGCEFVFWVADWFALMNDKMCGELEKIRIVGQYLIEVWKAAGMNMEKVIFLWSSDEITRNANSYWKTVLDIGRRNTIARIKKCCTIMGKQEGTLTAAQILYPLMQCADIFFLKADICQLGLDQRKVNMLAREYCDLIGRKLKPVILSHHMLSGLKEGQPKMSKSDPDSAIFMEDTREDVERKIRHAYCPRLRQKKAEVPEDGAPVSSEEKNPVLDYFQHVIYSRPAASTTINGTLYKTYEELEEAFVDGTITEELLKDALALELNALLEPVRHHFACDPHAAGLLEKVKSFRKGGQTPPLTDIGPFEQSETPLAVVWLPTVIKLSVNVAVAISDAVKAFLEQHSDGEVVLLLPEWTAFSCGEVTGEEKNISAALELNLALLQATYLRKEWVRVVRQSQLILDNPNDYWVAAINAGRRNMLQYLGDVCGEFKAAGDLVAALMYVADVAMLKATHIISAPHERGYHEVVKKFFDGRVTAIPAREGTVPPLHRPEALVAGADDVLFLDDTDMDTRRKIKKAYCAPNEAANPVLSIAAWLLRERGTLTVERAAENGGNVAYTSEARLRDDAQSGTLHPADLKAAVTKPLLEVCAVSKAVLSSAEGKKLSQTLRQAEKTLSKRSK

[10] = target: T4, Tyrosyl-tRNA synthetase, putative (Trypanosoma cruzi (strain CL Brener)); test: Trypanosoma cruzi tyrosyl tRNA synthetase (TcYRS) SOP; format: functional; conditions: 30 µM
[11] = target: Chromo domain-containing protein 1 (Saccharomyces cerevisiae (strain ATCC 204508 / S288c) (Baker's yeast)) (UniProt P32657); test: ScCHD-1 Enzyme Inhibition Assay; format: functional; conditions: 30 µM; further: in the data most compounds retested in dose-response had high values
Chain of Chromo domain-containing protein 1 (Saccharomyces cerevisiae (strain ATCC 204508 / S288c) (Baker's yeast)) (P32657 whole entry, the tested form may be a part): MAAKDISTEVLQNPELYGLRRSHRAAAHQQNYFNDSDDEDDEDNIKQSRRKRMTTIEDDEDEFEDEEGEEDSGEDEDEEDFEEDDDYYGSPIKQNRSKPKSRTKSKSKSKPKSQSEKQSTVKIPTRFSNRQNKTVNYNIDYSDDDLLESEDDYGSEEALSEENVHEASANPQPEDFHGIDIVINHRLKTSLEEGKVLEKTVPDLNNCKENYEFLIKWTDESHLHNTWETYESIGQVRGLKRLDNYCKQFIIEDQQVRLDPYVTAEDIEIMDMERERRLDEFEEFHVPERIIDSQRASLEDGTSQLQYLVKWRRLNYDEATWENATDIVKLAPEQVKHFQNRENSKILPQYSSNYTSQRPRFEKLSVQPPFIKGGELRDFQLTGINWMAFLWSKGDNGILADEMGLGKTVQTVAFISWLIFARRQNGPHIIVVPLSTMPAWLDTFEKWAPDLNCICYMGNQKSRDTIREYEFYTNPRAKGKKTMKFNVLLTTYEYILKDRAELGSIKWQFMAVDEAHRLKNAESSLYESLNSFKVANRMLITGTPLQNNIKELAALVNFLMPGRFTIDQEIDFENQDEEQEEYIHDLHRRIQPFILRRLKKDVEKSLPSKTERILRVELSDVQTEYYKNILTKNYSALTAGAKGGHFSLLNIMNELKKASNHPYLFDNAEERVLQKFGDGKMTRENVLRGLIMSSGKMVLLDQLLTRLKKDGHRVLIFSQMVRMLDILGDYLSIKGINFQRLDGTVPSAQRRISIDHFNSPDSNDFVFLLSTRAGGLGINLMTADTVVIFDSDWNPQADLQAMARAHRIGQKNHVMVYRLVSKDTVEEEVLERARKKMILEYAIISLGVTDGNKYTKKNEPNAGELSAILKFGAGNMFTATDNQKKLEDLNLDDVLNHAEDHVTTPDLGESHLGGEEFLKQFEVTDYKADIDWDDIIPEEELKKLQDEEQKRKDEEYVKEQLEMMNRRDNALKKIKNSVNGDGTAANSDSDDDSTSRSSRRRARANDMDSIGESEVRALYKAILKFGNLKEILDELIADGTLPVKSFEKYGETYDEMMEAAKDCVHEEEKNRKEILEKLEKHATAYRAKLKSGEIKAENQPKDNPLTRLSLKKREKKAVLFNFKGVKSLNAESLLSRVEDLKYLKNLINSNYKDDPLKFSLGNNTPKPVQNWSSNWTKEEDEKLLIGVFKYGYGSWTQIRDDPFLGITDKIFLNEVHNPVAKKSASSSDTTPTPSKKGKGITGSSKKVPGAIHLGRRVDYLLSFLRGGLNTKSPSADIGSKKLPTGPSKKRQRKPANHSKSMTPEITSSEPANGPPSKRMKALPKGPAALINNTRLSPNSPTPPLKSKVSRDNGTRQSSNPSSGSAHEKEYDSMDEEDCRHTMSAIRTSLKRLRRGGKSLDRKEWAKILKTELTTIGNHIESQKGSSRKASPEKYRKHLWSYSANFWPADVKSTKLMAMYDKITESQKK

Chain of Sialic acid-binding Ig-like lectin 9 (Homo sapiens) (Q9Y336 whole entry): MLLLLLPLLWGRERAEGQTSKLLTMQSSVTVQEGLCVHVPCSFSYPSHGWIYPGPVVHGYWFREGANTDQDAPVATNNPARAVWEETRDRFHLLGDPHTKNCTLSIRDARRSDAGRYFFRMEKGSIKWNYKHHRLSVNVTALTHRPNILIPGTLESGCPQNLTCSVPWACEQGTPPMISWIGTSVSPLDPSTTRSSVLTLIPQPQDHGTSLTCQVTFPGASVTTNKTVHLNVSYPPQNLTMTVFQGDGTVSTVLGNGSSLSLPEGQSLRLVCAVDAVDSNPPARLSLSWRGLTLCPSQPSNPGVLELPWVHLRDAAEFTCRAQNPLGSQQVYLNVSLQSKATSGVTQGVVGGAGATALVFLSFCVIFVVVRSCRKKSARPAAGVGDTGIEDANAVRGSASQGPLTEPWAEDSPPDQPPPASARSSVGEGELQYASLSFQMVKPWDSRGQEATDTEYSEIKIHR
Chain of Protein translocase subunit SecA (Escherichia coli (strain K12)) (P10408 whole entry): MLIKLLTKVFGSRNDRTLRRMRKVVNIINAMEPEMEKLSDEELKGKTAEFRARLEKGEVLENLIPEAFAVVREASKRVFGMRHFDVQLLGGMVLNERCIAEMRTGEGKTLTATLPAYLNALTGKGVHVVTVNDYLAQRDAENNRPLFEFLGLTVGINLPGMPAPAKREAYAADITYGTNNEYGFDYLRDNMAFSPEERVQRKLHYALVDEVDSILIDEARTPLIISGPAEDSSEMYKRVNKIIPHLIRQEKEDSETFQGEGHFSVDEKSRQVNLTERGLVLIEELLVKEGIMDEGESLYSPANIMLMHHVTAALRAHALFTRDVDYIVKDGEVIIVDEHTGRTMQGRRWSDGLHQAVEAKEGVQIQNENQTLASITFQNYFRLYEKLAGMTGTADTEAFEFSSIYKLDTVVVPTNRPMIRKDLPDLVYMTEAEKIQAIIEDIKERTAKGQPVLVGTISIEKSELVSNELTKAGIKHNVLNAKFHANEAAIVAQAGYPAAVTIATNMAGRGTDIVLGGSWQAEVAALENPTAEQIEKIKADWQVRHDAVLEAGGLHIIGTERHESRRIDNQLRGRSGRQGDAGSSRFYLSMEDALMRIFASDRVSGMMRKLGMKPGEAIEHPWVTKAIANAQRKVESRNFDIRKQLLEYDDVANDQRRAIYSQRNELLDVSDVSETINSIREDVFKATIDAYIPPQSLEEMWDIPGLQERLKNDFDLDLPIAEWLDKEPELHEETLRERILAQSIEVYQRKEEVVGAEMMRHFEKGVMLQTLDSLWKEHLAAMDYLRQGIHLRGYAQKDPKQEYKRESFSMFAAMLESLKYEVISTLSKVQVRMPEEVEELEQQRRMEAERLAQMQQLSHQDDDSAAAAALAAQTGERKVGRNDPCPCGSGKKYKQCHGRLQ

| Structure (SMILES) | Percent Effect [1] [%] | Percent Effect [2] [%] | Percent Effect [3] [%] | Percent Effect [4] [%] | Percent Effect [5] [%] | Percent Effect [6] [%] | Percent Effect [7] [%] | Percent Effect [8] [%] | Percent Effect [9] [%] | Percent Effect [10] [%] | Percent Effect [11] [%] |
| --- | --- | --- | --- | --- | --- | --- | --- | --- | --- | --- | --- |
| CCn1cc(CNC2CC(=O)N(CCc3cccc(Cl)c3)C2)cn1 (stereo not given) | -5.27 | 8.22 | 1.5 | 35.6 | 0.397 | -3.99 | 8.65 | 2.71 | 2.08 | 8.64 | -4.3 |
| O=C(NCCNc1cnccn1)N1CCCC1 | -4.38 | 6.33 | 8.17 | -3.74 | -2.56 | 1.94 | 5.15 | 8.14 | 1.04 | 5.06 | -18.6 |
| Cc1cccc(OCCC(=O)N2CCCN(C(N)=O)CC2)c1C | -5.63 | -63.3 | -5.53 | -0.36 | -9.54 | 3.8 | 3.85 | 27.5 | -3.45 | -8.86 | -6.9 |
| O=C(CCc1cccc(F)c1F)N1CCN(Cc2ccco2)CC1 | 0.132 | 2.7 | -1.7 | 9.76 | 3.48 | 0.476 | 10.3 | 0.925 | 0.529 | -2.44 | -2.5 |
| O=C(C1SCCc2sccc21)N1CCC(O)CC1 (stereo not given) | -4.42 | -5.41 | 2.06 | 0.929 | -6.25 | 0.833 | 6.34 | 5.86 | 5.94 | 1.22 | 1.03 |
| CN(C)c1ncc(-c2cc(C(=O)O)n(CC3CC3)c2)cn1 | -1.6 | -2.7 | 5.47 | -3.4 | 1.95 | -0.833 | 7.69 | 7.22 | 5.94 | -3.66 | -8.88 |
| COCC1CN(S(C)(=O)=O)Cc2ncn(CC3CC3)c21 (stereo not given) | -4.92 | 13.5 | -0.0233 | -3.08 | -5.38 | 0.248 | 14.2 | 27.2 | 4.3 | 8.64 | -3.62 |
| c1csc(CN2CCO[C@H]3[C@H](OCCN4CCCC4)CC[C@@H]32)n1 | -4.05 | 7.79 | 0.971 | 16 | -0.885 | -57.9 | 8.15 | 10.2 | 2.15 | 11.1 | -0.273 |
| Cc1cc(NC(=O)NCc2cccnc2OC(C)C)n(C)n1 | -2.88 | 8.86 | 1.26 | 3.66 | 0.103 | -1.07 | 19.4 | 4.52 | 3.12 | 12.7 | -22.1 |
| CC1CN(C)c2ccccc2CN1C(=O)c1ccc[nH]1 (stereo not given) | -4.68 | 5.48 | -8.65 | -2.78 | -0.196 | 0.455 | 12.9 | 20.4 | 5.38 | 10 | -4.57 |
| O=C(CCCNC(=O)C1CC1)Nc1cnn(-c2ccccc2Cl)c1 | -2.62 | 5.41 | -9.02 | 0.665 | 7.33 | -3.51 | 5.03 | -1.9 | 5.94 | 13.4 | -3.58 |
| CCc1noc(CNc2cc(F)ccc2OCC2CCCO2)n1 (stereo not given) | -0.224 | -2.7 | -4.16 | 1.82 | -4.83 | -0.476 | 11.9 | 2.67 | -0.529 | 0 | -1.43 |
| C[C@@H]1CN(C2(C(=O)N3CCOCC3)Cc3ccccc3C2)C[C@H](C)O1 | -4.17 | -37.5 | -3.25 | 0.729 | 0.875 | 1.77 | 8.6 | -18.6 | 5.26 | 7.69 | -3.31 |
| COc1ccc(C(C(=O)O)N2CCCN(C3CCCC3)CC2)cc1OC (stereo not given) | -8.69 | 0 | -2.66 | -4.35 | -3.81 | -2.23 | -0.429 | 16 | -9.68 | -1.24 | -4.58 |
| CN(C)S(=O)(=O)c1ccc(CN2CCCC2c2ccc[nH]2)o1 (stereo not given) | -6.1 | -13.2 | -1.76 | -2.17 | -2.52 | -0.719 | -2.79 | -1.99 | 4.43 | -6.17 | 5.79 |
| O=C(NCCCn1cncn1)N1CCCC(N2CCCC2)C1 (stereo not given) | -3.14 | 21.1 | -6.64 | -3.21 | 3.01 | 2.3 | 13.4 | 14.6 | 5.39 | 19.5 | -10.5 |
| O=C(O)c1ccc(F)c(S(=O)(=O)Nc2c(F)cccc2-n2cccn2)c1 | -6.05 | 2.67 | -4.66 | 12.6 | 2.04 | 3.12 | 8.02 | 2.56 | 4.92 | 8.64 | -3.46 |
| CC1CCCN(Cc2coc(-c3cccc(F)c3)n2)C1 (stereo not given) | -5.97 | 2.6 | 8.2 | 7.31 | 1.31 | 2.49 | -0.507 | 3.77 | 5.83 | 2.44 | 0.197 |
| O=S(=O)(CCNCc1ccc2c(c1)CCO2)N1CCOCC1 | -6.32 | -2.7 | -3.09 | 10.1 | -3.67 | -3.33 | 11.7 | -0.791 | -0.529 | -4.88 | -4.8 |
| c1ccc(-n2ccnc2)c(CNCC2CNc3ccnn3C2)c1 (stereo not given) | -2.24 | 18.2 | -5.79 | 12.2 | 7.68 | 1.07 | 2.53 | 17.5 | 5.83 | 21.9 | -7.36 |
